Pol beta inh = qHTS Assay for Inhibitors of DNA Polymerase Beta; P06746; Pol beta primer extension/strand displacement, fluorescence kinetic; Potency, µM (highest dose often 114 µM), actives largely listed as inhibitors; 340,000 tested, 1.3% active
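Human Pol beta at 10 nM; strand-displacement substrate 50 nM final. Compound exposure 15 min at room temperature before start, reaction 10 min at room temperature.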
PI5P4K alpha inh = qHTS for Inhibitors of phosphatidylinositol 5-phosphate 4-kinase (PI5P4K) | Phosphatidylinositol 5-phosphate 4-kinase type-2 alpha (Homo sapiens), P48426 | PI5P4Kalpha enzyme, ADP-Glo luminescence, 60 min; stronger effect = lower value | max response, % | 330,000 tested, 1.2% active | AID 652105, 2013; active = max response of -50% or lower; inconclusive = between -30% and -50%; inactive = -30% or higher; also: value at the top dose of about 77 µM
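Single end-point luminescence (ADP-Glo) quantified ADP from PI5P4Kalpha turnover; ATP 5 microM final, 1 h at RT, 0.1% CHAPS and 0.28 mM EGTA in HEPES pH 7.4.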
Pol iota inh = qHTS for Inhibitors of Polymerase Iota; Pol iota fluorescent replication assay, 10 min; 390,000 tested, 1% active; AID 588590, 2011; Potency, µM (top dose mostly 115 µM), most hits filed as inhibitors; DNA polymerase iota (Homo sapiens), Q9UNA4
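Fluorescent replication assay read twice, at 0 min and 10 min after adding 50 nM (final) substrate. Enzyme (10 nM) and compounds were first incubated 15 min at room temperature; enzyme-free buffer wells were negative controls.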
WRN helicase inh = qHTS for Inhibitors of WRN Helicase | Potency, µM (series often up to 114 µM), hits mostly inhibitors | WRN helicase unwinding, fluorescent forked duplex, kinetic | 360,000 tested, 0.46% active | Bifunctional 3'-5' exonuclease/ATP-dependent helicase WRN (Homo sapiens), Q14191 | AID 651768, 2012; also: nearly all actives have a fitted effect of over 55% in size
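WRN at 20 nM final preincubated with compound 15 min at room temperature; reaction started with 100 nM fluorophore/quencher forked duplex oligonucleotide and 2 mM ATP final. Unwinding followed kinetically by red fluorescence (ex 525, em 598 nm).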
Pol kappa inh-1 = qHTS for Inhibitors of Polymerase Kappa | purified Pol kappa, fluorescent DNA synthesis assay, 10 min | Potency, µM (top dose mostly 107 µM), most hits filed as inhibitors | 400,000 tested, 0.53% active
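Kinetic fluorescence readout at 0 and 10 min followed reaction start with substrate at 50 nM final. Beforehand, enzyme (10 nM Pol kappa) stood 15 min with compound at room temperature; buffer-only wells were negative controls.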
Pol eta inh-1 = qHTS for Inhibitors of Polymerase Eta. 390,000 tested, 1.2% active. recombinant Pol eta, fluorescent DNA replication assay. Potency, µM (titrated, usually from 114 µM), hits mostly inhibitors
Target sequence (Q9Y253 whole entry, looked up): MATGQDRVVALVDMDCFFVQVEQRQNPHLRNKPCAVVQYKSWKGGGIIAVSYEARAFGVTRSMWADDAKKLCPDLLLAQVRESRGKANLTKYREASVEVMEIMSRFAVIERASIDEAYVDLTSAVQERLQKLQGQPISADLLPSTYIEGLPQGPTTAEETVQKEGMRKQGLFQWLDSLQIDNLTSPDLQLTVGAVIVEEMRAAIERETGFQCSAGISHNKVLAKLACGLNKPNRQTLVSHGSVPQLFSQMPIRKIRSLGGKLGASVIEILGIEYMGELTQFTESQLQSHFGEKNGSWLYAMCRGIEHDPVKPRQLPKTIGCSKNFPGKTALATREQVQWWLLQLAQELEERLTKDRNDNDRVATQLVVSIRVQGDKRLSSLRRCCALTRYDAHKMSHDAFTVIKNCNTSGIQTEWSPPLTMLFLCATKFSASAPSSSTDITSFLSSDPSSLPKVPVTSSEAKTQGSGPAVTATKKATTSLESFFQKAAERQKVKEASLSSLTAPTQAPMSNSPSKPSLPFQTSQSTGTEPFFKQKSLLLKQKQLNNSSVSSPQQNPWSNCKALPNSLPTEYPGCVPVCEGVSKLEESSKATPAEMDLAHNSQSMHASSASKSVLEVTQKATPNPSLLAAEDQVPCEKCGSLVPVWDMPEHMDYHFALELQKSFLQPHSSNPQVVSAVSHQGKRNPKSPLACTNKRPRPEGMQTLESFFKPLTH
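Pol eta (10 nM) was preincubated with compounds for 15 min at room temperature, after which fluorescent replication substrate (50 nM final) was added to start the reaction. Fluorescence was read kinetically at 0 and 10 min.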
TbPGK inh = qHTS for inhibitors of Phosphogylcerate Kinase: Hit Validation Screen; 500 tested, 79% active; Potency, µM (top dose mostly 57.5 µM), most hits filed as inhibitors; shares compounds with Pol kappa inh-1; TbPGK coupled GAPDH assay, Kinase-Glo luminescence; AID 686980, 2013; also: nearly all actives have a fitted effect of over 65% in size
POLI cherry-pick = qHTS for Inhibitors of Polymerase Iota: Confirmatory Assay for Cherry-picked Compounds; shares compounds with Pol kappa inh-1; Pol iota primer extension, TAMRA/BHQ fluorescence; Potency, µM, usual class: inhibitors; 1,500 tested, 77% active; AID 720496, 2013
GALK inh confirm = Confirmation Assay for Inhibitors of Human Galactokinase (GALK). shares compounds with Pol eta inh-1. purified GALK, Kinase-Glo ATP depletion luminescence. Potency, µM (doses to about 115 µM), most hits filed as inhibitors. 150 tested, 70% active. AID 2015, 2009
Redox cycling = Confirmatory Assay for Inhibitors of Human Galactokinase (GALK): Phenol-HRP redox assay counterscreen; 150 tested, 40% active; shares compounds with Pol eta inh-1; Phenol red-HRP H2O2 redox cycling, absorbance 600 nm; Potency, µM (highest dose often 115 µM), usual class: inhibitors
HEK293 viability = Secondary Assay for Inhibitors of Human Galactokinase (GALK): HEK-293 Cell Viability Assay; shares compounds with Pol eta inh-1; HEK-293 viability, ATP luminescence (CellTiter-Glo), 24/48 h; Potency, µM (doses to about 46.1 µM), usual class: inhibitors; 170 tested, 10% active; AID 2547, 2010
Pol kappa inh-2 = qHTS for Inhibitors of Polymerase Kappa: Confirmatory Assay for Cherry-picked Compounds | shares compounds with Pol eta inh-1 | purified Pol-kappa, fluorescent strand-displacement substrate | Potency, µM, most hits filed as inhibitors | 920 tested, 76% active | AID 720501, 2013
Pol eta inh-2 = qHTS for Inhibitors of Polymerase Eta: Confirmatory Assay for Cherry-picked Compounds | 2,600 tested, 64% active | Potency, µM, hits mostly inhibitors | AID 720502, 2013 | shares compounds with Pol eta inh-1 | Pol eta primer extension, TAMRA/BHQ fluorescence, 10 min
Of the large screens only hits and unclear results are named; the others gave an inactive call (follow-up assays come after a bar, where shown); ! = not active in a repeat. Only some compounds are listed: those with a hit (about 2.8% of all), similar ones and a draw of the others. Unless noted, calls follow the shape of the dose curve; as a rule, active = well fitted curve in the direction sought with a large enough effect; inconclusive = small, poorly fitted or top-dose-only effect, or another doubt; inactive = no such curve, though single readings can be large; an effect the other way counts as inactive or inconclusive.

CC(C)CCc1noc(CN(CC2CCC2)CC2CCCO2)n1 (stereo unspecified)	Pol eta inh-1 inconclusive
O=C1c2ccccc2C(=O)C12OC2c1cccc2ccccc12 (stereo unspecified)	Pol iota inh 3.5µM, Pol eta inh-1 20µM | POLI cherry-pick inconclusive | GALK inh confirm 17µM | Redox cycling 13µM | HEK293 viability inactive | Pol eta inh-2 38
CC(C)=CCC1=C(OCC(=O)O)C(=O)c2ccccc2C1=O	Pol beta inh inconclusive, Pol iota inh inconclusive, Pol eta inh-1 22µM | POLI cherry-pick 38 | GALK inh confirm 38µM | Redox cycling 12µM | HEK293 viability inactive | Pol eta inh-2 27
CC1(C)C(O)C=C[C@@]2(C)C1CC(=O)O[C@@]1(C)C3=CC(=O)OC(c4ccoc4)[C@]3(C)CCC21 (stereo partly specified)	none (no result: Pol beta inh, PI5P4K alpha inh, Pol iota inh, WRN helicase inh, Pol eta inh-1)
Cc1ccc(SCC(=O)OCn2nnc3ccccc3c2=O)cc1C	none
O=C1C=CC(n2cc(F)c(=O)[nH]c2=O)O1 (stereo unspecified)	Pol eta inh-1 20µM (no result: Pol beta inh, Pol iota inh, Pol kappa inh-1) | TbPGK inh 18.3µM | Pol eta inh-2 inconclusive
O=C(N/N=C/c1cccs1)c1ccc2c(c1)OCO2	none
C=CCN1C(=O)/C(=C/c2ccc(OC(C)=O)c(OCC)c2[N+](=O)[O-])SC1=S	Pol beta inh inconclusive, PI5P4K alpha inh inconclusive, Pol kappa inh-1 inconclusive, Pol eta inh-1 20µM | POLI cherry-pick 75.2 | GALK inh confirm inconclusive | Redox cycling 42.1µM | HEK293 viability inconclusive | Pol eta inh-2 67.5
CCCCN(C(=O)c1cc2c(s1)CCC2)c1c(N)n(CCC)c(=O)[nH]c1=O	PI5P4K alpha inh inconclusive, Pol iota inh 20µM, WRN helicase inh inconclusive, Pol kappa inh-1 inconclusive, Pol eta inh-1 12.6µM (no result: Pol beta inh) | POLI cherry-pick 59.7 | Pol kappa inh-2 inconclusive | Pol eta inh-2 75.7
CCC1=NN2C(=N)/C(=C\c3cccn3-c3ccc(C)c(C)c3)C(=O)N=C2S1	Pol beta inh inconclusive, Pol eta inh-1 inconclusive
CCN(C(=O)C(C)N1C(=O)/C(=C/c2ccco2)SC1=S)C1CCS(=O)(=O)C1 (stereo unspecified)	Pol beta inh 11.2µM, PI5P4K alpha inh -68.4, Pol iota inh 22.4µM, WRN helicase inh 50.1µM, Pol kappa inh-1 28.2µM, Pol eta inh-1 15.8µM | POLI cherry-pick 42.3 | Pol eta inh-2 26.9
COc1ccccc1NC(=O)CSc1ccc(-c2ccco2)nn1	Pol beta inh inconclusive, Pol iota inh inconclusive
Cc1ccc(CNC(=O)CSc2nc(=O)n3ccccc3n2)cc1	none (no result: Pol beta inh)
C[n+]1cccc2c(Br)ccc([O-])c21	Pol beta inh 28.2µM, Pol iota inh inconclusive, Pol eta inh-1 20µM | POLI cherry-pick 18.9 | GALK inh confirm 47.3µM | Redox cycling 21.1µM | HEK293 viability inactive | Pol eta inh-2 23.9
CCOC(=O)/C=C/C(=O)N1CCc2ccccc21	Pol iota inh inconclusive
COc1ccc(CN(C(=O)/C=C/c2ccco2)C2CCS(=O)(=O)C2)cc1 (stereo unspecified)	Pol beta inh 20µM, PI5P4K alpha inh inconclusive, Pol iota inh 18µM, Pol kappa inh-1 inconclusive, Pol eta inh-1 50µM | POLI cherry-pick 53 | Pol eta inh-2 85
O=C1C2C(C(=O)N1/N=C/c1cc([N+](=O)[O-])c(O)cc1O)C1C=CC2C12CC2 (stereo unspecified)	Pol beta inh 11µM, PI5P4K alpha inh -74, Pol iota inh 20µM, WRN helicase inh inconclusive, Pol kappa inh-1 50µM, Pol eta inh-1 10µM | POLI cherry-pick 42 | Pol eta inh-2 30
CCCCN(C(=O)c1cc2c(s1)CCC2)c1c(N)n(CC(C)C)c(=O)[nH]c1=O	PI5P4K alpha inh inconclusive, Pol iota inh 44.7µM, Pol kappa inh-1 79.4µM, Pol eta inh-1 inconclusive (no result: Pol beta inh) | POLI cherry-pick inconclusive | Pol eta inh-2 inconclusive
CC(=O)Nc1ccc(NC(=O)CSc2nc(N)c(NC(=O)c3ccccc3F)c(=O)[nH]2)cc1	Pol beta inh inconclusive, PI5P4K alpha inh inconclusive, Pol iota inh 40µM, WRN helicase inh inconclusive, Pol kappa inh-1 inconclusive, Pol eta inh-1 25µM | POLI cherry-pick 67 | Pol kappa inh-2 inconclusive | Pol eta inh-2 inconclusive
O=c1ccn([C@@H]2O[C@H](CNCc3cccn3-c3nccs3)[C@@H](O)[C@H]2O)c(=O)[nH]1	none (no result: Pol beta inh, Pol iota inh, Pol kappa inh-1, Pol eta inh-1)
O=C1C=C(C#Cc2ccc(Oc3ccccc3)cc2)C[C@@H](c2ccc(F)cc2)C1	none (no result: Pol beta inh, Pol iota inh, Pol kappa inh-1)
O=C(O)c1ccc2c(c1)C1C=CCC1C(c1ccncc1)N2 (stereo unspecified)	Pol beta inh inconclusive, Pol eta inh-1 inconclusive
O=C1NN(c2ccccc2)C(=O)/C1=C/c1ccc(Sc2ccc(Cl)cc2)o1	Pol beta inh inconclusive, PI5P4K alpha inh inconclusive, Pol iota inh 7.9µM, WRN helicase inh inconclusive, Pol kappa inh-1 50µM (no result: Pol eta inh-1) | POLI cherry-pick inconclusive | Pol eta inh-2 30
Oc1ccccc1-n1nc2ccc3nonc3c2n1	Pol beta inh inconclusive
